# Biological target: Solute carrier family 2, facilitated glucose transporter member 1 (Homo sapiens) (UniProt P11166)
# Assay: ST_JUDE_LEISH: Cytotoxicity at 2uM final concentration against transgenic Leishmania Mexicana promastigotes LmGLUT1 that are glucose transport deficient and complemented with the human glucose transporter GLUT1. Activity is measured by DNA content using SYBR green in vitro
# Format: functional
# Sequence of Solute carrier family 2, facilitated glucose transporter member 1 (Homo sapiens) (P11166 whole entry): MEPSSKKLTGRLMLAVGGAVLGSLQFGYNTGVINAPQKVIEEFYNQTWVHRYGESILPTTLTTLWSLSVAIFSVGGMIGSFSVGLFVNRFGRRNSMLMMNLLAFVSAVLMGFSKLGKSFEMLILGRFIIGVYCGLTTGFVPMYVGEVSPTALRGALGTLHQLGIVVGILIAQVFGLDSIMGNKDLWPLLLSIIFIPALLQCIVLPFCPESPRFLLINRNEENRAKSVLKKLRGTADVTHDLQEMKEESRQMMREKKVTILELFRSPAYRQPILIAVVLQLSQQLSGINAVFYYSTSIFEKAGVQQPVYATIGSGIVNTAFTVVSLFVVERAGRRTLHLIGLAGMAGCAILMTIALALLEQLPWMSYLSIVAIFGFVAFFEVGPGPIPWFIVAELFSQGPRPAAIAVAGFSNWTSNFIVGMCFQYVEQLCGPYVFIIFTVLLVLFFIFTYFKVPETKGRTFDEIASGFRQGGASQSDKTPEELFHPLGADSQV
row,Structure (SMILES),inhibition [%]
1,CC(C)(C)c1ccc2oc(=O)n(C3CCN(C(=O)c4ccc([N+](=O)[O-])o4)CC3)c2c1,5.8
2,COc1ccc(NC(=O)C2CCN(CCCCCNC(=O)/C=C/c3ccc(Cl)c(Cl)c3)CC2)cc1,2.19
3,COc1cc2nc(N3CCN(C(=O)c4cccc(I)c4)CC3)nc(N)c2cc1OC,5.23
4,CC(CN1CCN(C)CC1)C(=O)Nc1ccc(-c2ccc(-c3nc4ccccc4[nH]3)s2)cc1 (stereo not given),5.66
5,N#Cc1ccccc1Sc1ccccc1C(=O)Nc1ccc2ccccc2n1,7.84
6,Oc1c(Cl)cc(Nc2nccc(Nc3ccc(Oc4ccccc4)cc3)n2)cc1Cl,4.19
7,O=C(Nc1ccncc1)c1cc(C(=O)Nc2ccncc2)cc([N+](=O)[O-])c1,-0.17
8,Nc1nc(N)c2cc(C#Cc3ccc(-c4ccccc4)cc3)ccc2n1,4.53
9,Cc1cccc2nc(-c3cccc(-c4cccc(NC(=O)c5csnn5)c4)c3)[nH]c12,4.92

# Biological target: Hexose transporter 1 (Plasmodium falciparum) (UniProt O97467)
# Assay: ST_JUDE_LEISH: Cytotoxicity at 2uM final concentration against transgenic Leishmania Mexicana promastigotes LmPfHT that are glucose transport deficient and complemented with the Plasmodium falciparum hexose transporter. Activity is measured by DNA content using SYBR green in vitro
# Format: functional
row,Structure (SMILES),inhibition [%]
1,CNC(=O)c1cnc(Nc2ccc(N3CCN(C)CC3)cc2)nc1Nc1ccccc1OC,4.09
2,Oc1ccc(Cl)cc1-c1cc(C(F)(F)F)nc(-c2ccccc2)n1,5.96
3,O=[N+]([O-])c1ccc(C2=NN(S(=O)(=O)c3c(Cl)cc(Cl)cc3Cl)CCCC2)cc1,0.56
4,Cc1cc(CNC(=O)c2ccc(-c3ccc(-c4nc5cc(C(F)(F)F)ccc5[nH]4)s3)cc2)on1,3.31
5,Cc1ccc(-c2cnc3[nH]cc(-c4ccc(C(=O)O)c(C)c4)c3c2)cc1C,1.14
6,N#Cc1cccc(NC(=O)NC2CCN(CCCCCNC(=O)C3CC3c3ccc(Cl)c(Cl)c3)CC2)c1 (stereo not given),0.42
7,O=C(Nc1cccc(CN2CCN(Cc3ccc(O)cc3)CC2)c1)c1ccc(Cl)c(Cl)c1,5.27
8,O=C(NCCc1ccccc1)N(Cc1cccc(-c2ccc(CNC3CCCC3)cc2)c1)C1CCN(Cc2ccccc2)CC1,13.2
9,CCCNC(=O)Nc1cc2cc(-c3ccc(CN4CCCC4)cc3)ccc2n2c(C)nnc12,3.01
10,Cc1cccc2nc(-c3ccc(-c4ccc(CN5CCN(C6CCN(C)CC6)CC5)cc4)s3)[nH]c12,1.2
11,CC(C)CCNCc1ccc(OCc2cccc(C(=O)Nc3ccccc3)c2)c(I)c1,3.14
12,Fc1ccc2[nH]c(-c3ccc(-c4ccc(CNCc5ccccc5)cc4)cc3)nc2c1,8.67
13,Nc1nonc1-c1nc2c(-c3cccc(Cl)c3)nccc2n1CCCNC(=O)Cc1ccc(Cl)cc1,0.77
14,Cc1cc(O)c2c(c1)OC(C)(C)C=C2C1=CCN(Cc2ccccc2)CC1,6.87
15,Nc1c(Cl)cc(C(O)CNCCCCCOCCc2ccc3occc3c2)cc1Cl (stereo not given),3.64
16,CC(=O)Nc1ccc(Nc2c3ccccc3nc3ccccc23)cc1,7.37

row,Structure (SMILES),inhibition [%]
1,Cc1nc(-c2cccc3c(NC(=O)N4CCc5cc6nccc(N7CCN(C)CC7)c6cc54)cccc23)no1,-2.64
2,O=C(C=Cc1ccc(Cl)c(Cl)c1)NCCCCCN1CCC(CCNS(=O)(=O)c2ccc(F)cc2)CC1,0.05
3,COc1ccc(CN(C)CCCOc2ccc(NC(=O)c3cccc4c(=O)c5cccc(C)c5[nH]c34)cc2)cc1OC,4.25
4,CCOc1ccccc1NC(=O)C(Sc1nc(C)cc(C)c1C#N)c1ccccc1 (stereo not given),3.77
5,N=C(N)c1ccc(-c2cc3ccc(C(=N)N)cc3[nH]2)cc1,62.2
6,COc1ccc(CNC2CCN(C)CC2)cc1-c1ccc(S(=O)(=O)NC2CCC2)s1,4.46
7,CCCc1ccc(C(=O)N2C(c3nccs3)C(C(N)=O)CC2(CC(C)C)C(=O)O)cc1 (stereo not given),2.07
8,CN(C)C(CNC(=O)c1cc(-c2ccncc2)c(-c2ccc(NC(=O)Nc3cccc(F)c3)cc2)o1)c1ccccc1 (stereo not given),0.71
9,Fc1ccc2[nH]c(-c3cccc(-c4ccc(CNCC5CCCO5)cc4)c3)nc2c1 (stereo not given),-3.6
10,COc1cc2nc(N3CCC(CNCc4ccc(-c5ccc(C(F)(F)F)cc5)cc4)CC3)nc(N)c2cc1OC,107
11,O=[N+]([O-])c1cccc(-c2nc3cc(C4=NC5CCCCC5N4)ccc3[nH]2)c1 (stereo not given),2.08
12,COc1cc(N(Cc2ccccc2C)S(=O)(=O)Cc2ccccc2[N+](=O)[O-])c(OC)cc1Cl,2.73
13,N#Cc1ccc(CNCCCCCCCNCc2ccc(-c3ccccc3)cc2)cc1,5.01
14,COc1cc(NC(=O)c2sc(-c3ccc(Cl)cc3)cc2NC(=O)c2ccncc2)ccc1OCCN1CCCC1,3.54
15,CC(C)(C)c1ccc2oc(=O)n(C3CCN(C(=O)c4ccc([N+](=O)[O-])o4)CC3)c2c1,10.9

# Source: ChEMBL document CHEMBL3433997, “St. Jude Leishmania screening dataset” (2016)
